13 compounds from PubChem BioAssay AID1014 (NMMLSC, 2008) can be followed below.

Active and inactive are the calls of the source. No stated cut-off is given here; in the data, active means inhibition of mean fluorescence above about 33%; inactive means the rest.

The nature of this assay: blockers of bacterial quorum-sensing reporter fluorescence – flow cytometry, SAR analogs, SAR follow-up (AID 1014).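 Further: Staphylococcus aureus RN6390 with RNAIII-GFP reporter stimulated by AIP; bacteria incubated with compound for 3 hours at 37 °C.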 The following applies: at 20 µM, stronger effect = higher value; inhibition of percent positive cells: measured here: percent reporter-positive cells. Background: A flow cytometer gives signals particle by particle.

Turning to `O=C(O)c1c(F)c(F)c(F)c(F)c1Nc1cccc(C(F)(F)F)c1`, the inhibition of mean fluorescence is 6% (inactive) and the inhibition of percent positive cells is -0.1%.
As for `Cc1cc(C)cc(Nc2nc3c(S(=O)(=O)c4ccccc4)nnn3c3ccccc23)c1`, the inhibition of mean fluorescence is 0.4% (inactive) and the inhibition of percent positive cells stood at 0.1%.
Take `CCc1c(C(=O)c2ccc(C)cc2)oc2ccc3c(C)cc(=O)oc3c12`: the inhibition of mean fluorescence is 10.8% (inactive) and the inhibition of percent positive cells was -0.1%.
As to `O=C(O)c1ccccc1Nc1ccnc(N2CCOCC2)n1`, the inhibition of mean fluorescence was 5.6% (inactive) and the inhibition of percent positive cells was determined as 0%.
On the same counts, the results for `O=C(NCC(c1cccnc1)N1CCN(c2ccccc2F)CC1)c1ccccc1` (stereo unspecified) are -24.2% (inactive) and -1.5%.
For `Cc1oc2ccc(O)cc2c1C(=O)O`, the inhibition of mean fluorescence was -20.2% (inactive) and the inhibition of percent positive cells was -0.5%.
For `CCc1ccc(Nc2nc3c(S(=O)(=O)c4ccc(C)cc4)nnn3c3ccccc23)cc1`, in that order: 19.1% (inactive) and -1.1%.
For the compound `COc1c(F)c(F)c(C(=O)O)c(Nc2cc(C)cc(C)c2)c1F`, the inhibition of mean fluorescence is -29.1% (inactive) and the inhibition of percent positive cells is -2%.
For `O=CN1CCN(C(C(=O)NC2CCCC2)c2cc3c(cc2[N+](=O)[O-])OCO3)CC1` (stereo unspecified), in that order: -8.7% (inactive) and -0.6%.
Consider `COc1cccc(C(=O)NCC(c2cccnc2)N2CCN(c3ccccc3F)CC2)c1` (stereo unspecified), for which the inhibition of mean fluorescence is 7% (inactive) and the inhibition of percent positive cells is -1.4%.
Consider `O=C(Nc1ccc2c(c1)OCO2)C1CCCN(C(=O)c2cnn(-c3ccccc3)c2-n2cccc2)C1` (stereo unspecified), for which the inhibition of mean fluorescence was -23.9% (inactive) and the inhibition of percent positive cells is 0.1%.
As for `COc1ccc(Nc2nc3c(S(=O)(=O)c4ccccc4)nnn3c3ccsc23)cc1`, the inhibition of mean fluorescence was -41.7% (inactive) and the inhibition of percent positive cells came to 0.3%.
On the same counts, the results for `O=C(CSc1cn(CC(=O)N2CCCCC2)c2ccccc12)Nc1ccc2c(c1)OCO2` are -6.3% (inactive) and -0.1%.
